Our source for the growth inhibition, inhibition and outcome values is PubChem BioAssay.

In general, inhibition refers to the drop in the measured response relative to a control, in per cent.

Unmarked numbers belong to inactive results. For some of these results: Entries with a potency or affinity are not part of this list. Active and inactive are the calls of the source. Unless noted, how the calls were made is not given here.

The nature of assay [1]: antimalarial activity against Dd2 strain (AID 2302;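 active means growth inhibition above 50% at the single 2 µM test dose, taken to imply half-maximal potency below 2 µM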;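 further: 0% = DMSO untreated growth and 100% = chloroquine plus artemisinin killed control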). The note with it: P. falciparum Dd2 in RBCs, LDH growth readout, 72 h; at 2 µM; stronger effect = higher value.
The nature of assay [2]: HepG2 cytotoxicity, primary screen, cytotoxicity control for P. falciparum antimalarial project, cell-based, ATP luminescence (AID 2303;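 active means inhibition above 50%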;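 further: 0% = DMSO wells and 100% = digitonin-killed cells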). To be noted: HepG2 viability, 24-48 h, at 10 µM, stronger effect = higher value.
Assay [3] concerns the target L-lactate dehydrogenase (Plasmodium falciparum (isolate CDC / Honduras)) (UniProt Q27743). The assay can be described thus: PfLDH activity inhibition – cell lysate, 3D7 strain, counter-screen for P. falciparum growth inhibition project (AID 2304).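 Further: 0% = vehicle and 100% = reference inhibitor.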 The note with it: P. falciparum 3D7 crude extract, LDH APAD/NBT absorbance; at 2 µM; stronger effect = higher value.
A short description of assay [4]: inhibition of 3D7 malaria parasite growth – strain 3D7 (AID 2306).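 Further: 0% = DMSO wells and 100% = chloroquine plus artemisinin control wells.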 The note with it: P. falciparum 3D7 erythrocytic growth, LDH absorbance, 72 h; at 2 µM; stronger effect = higher value.
Assay [5] deals with Calcium-dependent protein kinase 1 (Plasmodium falciparum (isolate 3D7)) (UniProt P62344). The assay can be described thus: PfCDPK1 kinase inhibitors, biochemical, TCAMS library (AID 1159585; cut-off not given, nearly all actives have IC50 up to about 0.98 µM;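 further: inhibitors leave more ATP so luminescence rises with inhibition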). The note with it: recombinant PfCDPK1, Kinase-Glo ATP depletion luminescence.
Chain of Calcium-dependent protein kinase 1 (Plasmodium falciparum (isolate 3D7)) (P62344 whole entry, looked up): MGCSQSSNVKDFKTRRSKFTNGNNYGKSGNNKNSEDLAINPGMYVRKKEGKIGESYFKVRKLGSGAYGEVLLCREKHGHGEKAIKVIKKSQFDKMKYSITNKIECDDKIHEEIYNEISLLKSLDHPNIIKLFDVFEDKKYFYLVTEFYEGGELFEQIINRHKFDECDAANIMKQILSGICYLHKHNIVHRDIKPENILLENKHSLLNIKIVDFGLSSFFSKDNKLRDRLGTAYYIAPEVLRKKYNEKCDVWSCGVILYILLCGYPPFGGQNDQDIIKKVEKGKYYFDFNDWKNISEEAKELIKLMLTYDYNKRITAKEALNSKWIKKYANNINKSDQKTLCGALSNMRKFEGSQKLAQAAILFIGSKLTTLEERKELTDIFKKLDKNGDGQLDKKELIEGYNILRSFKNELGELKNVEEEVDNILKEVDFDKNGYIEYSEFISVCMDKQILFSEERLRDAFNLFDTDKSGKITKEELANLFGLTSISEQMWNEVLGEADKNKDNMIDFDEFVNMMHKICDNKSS
Assay [6] addresses Plasmodium falciparum protein kinase 6 (PK6, PF3D7_1337100) (UniProt Q8IDW1). The experiment in a line: PfPK6 kinase inhibitors, biochemical, TCAMS library (AID 1159586). To be noted: recombinant PfPK6, Kinase-Glo ATP depletion luminescence.
The target in assay [7] is Protein kinase 7 (PK7), Plasmodium falciparum 3D7 (PF3D7_0213400) (UniProt Q7YTF7). The experiment in a line: inhibition of Plasmodium PK7 catalytic activity – biochemical, TCAMS antimalarial set, Kinase-Glo luminescence (AID 1159587). To be noted: recombinant PfPK7, Kinase-Glo ATP depletion luminescence. A general note: Kinase-Glo measures the ATP left after a reaction by luminescence.
Chain of Protein kinase 7 (PK7), Plasmodium falciparum 3D7 (PF3D7_0213400) (Q7YTF7 1-343): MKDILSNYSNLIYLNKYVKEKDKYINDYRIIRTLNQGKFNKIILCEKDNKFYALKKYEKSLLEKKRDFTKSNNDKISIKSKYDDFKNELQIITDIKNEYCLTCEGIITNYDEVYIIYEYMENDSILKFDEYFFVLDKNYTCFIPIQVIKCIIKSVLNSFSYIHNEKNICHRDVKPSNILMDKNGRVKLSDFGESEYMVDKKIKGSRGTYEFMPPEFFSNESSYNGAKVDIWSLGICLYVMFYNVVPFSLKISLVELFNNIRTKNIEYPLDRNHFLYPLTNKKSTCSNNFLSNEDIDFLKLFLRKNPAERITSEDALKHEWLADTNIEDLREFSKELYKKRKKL

Assay [8] addresses Calcium-dependent protein kinase 4 (Plasmodium falciparum (isolate 3D7)) (UniProt Q8IBS5). The experiment in a line: PfCDPK4 kinase inhibitors, biochemical, TCAMS library (AID 1159588; cut-off not given, nearly all actives have IC50 up to about 0.91 µM). The note with it: recombinant PfCDPK4, Kinase-Glo ATP depletion luminescence.

Chain of Plasmodium falciparum protein kinase 6 (PK6, PF3D7_1337100) (Q8IDW1 1-305): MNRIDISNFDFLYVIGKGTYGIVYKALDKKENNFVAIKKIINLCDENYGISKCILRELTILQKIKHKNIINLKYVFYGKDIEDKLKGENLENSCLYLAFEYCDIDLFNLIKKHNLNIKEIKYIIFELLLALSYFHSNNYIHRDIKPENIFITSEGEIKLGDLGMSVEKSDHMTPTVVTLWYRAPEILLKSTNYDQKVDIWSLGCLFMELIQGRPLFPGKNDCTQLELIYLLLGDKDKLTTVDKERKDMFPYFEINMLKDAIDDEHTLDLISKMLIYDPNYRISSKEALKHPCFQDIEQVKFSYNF
Chain of Calcium-dependent protein kinase 4 (Plasmodium falciparum (isolate 3D7)) (Q8IBS5 whole entry, looked up): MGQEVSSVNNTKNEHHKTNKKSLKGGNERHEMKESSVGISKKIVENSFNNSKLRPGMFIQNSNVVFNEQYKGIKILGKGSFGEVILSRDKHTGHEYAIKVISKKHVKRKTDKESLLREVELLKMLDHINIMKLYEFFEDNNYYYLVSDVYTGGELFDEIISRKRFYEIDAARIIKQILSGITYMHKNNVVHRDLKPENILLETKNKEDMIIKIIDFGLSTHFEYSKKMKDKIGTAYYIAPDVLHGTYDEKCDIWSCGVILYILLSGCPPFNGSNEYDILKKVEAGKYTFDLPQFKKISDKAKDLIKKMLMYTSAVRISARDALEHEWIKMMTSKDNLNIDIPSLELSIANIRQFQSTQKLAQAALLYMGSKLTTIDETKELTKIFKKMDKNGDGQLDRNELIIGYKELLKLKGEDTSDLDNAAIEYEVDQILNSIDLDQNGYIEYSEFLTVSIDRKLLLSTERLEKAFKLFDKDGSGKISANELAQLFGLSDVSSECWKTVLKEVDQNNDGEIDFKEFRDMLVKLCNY
Chain of L-lactate dehydrogenase (Plasmodium falciparum (isolate CDC / Honduras)) (Q27743 whole entry, looked up): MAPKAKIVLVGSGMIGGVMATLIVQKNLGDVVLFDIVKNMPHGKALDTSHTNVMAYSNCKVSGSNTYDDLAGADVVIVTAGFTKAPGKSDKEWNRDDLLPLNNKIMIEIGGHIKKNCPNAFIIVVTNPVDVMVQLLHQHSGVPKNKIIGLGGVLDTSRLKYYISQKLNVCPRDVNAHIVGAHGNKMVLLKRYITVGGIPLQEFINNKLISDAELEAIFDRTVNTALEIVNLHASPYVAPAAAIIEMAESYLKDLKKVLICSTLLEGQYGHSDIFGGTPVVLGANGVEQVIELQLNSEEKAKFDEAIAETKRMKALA

For `CC(CN(C)C)C(=O)Nc1cccc(-c2cccc(-c3nc4ccc(F)cc4[nH]3)c2)c1` (stereo not given), the growth inhibition in assay [1] is 94% (active); in assay [4] it was 101% (active). In addition, the inhibition in assay [2] is 29%; in assay [3], 5%. The outcome in assay [5], in assay [6], in assay [7] and in assay [8] was inactive.
In the case of `COc1ccc(CCN(C)CCc2ccc(NC(=O)c3cccc4c(=O)c5ccccc5sc34)cc2)cc1`, the results for the growth inhibition in assay [1] and in assay [4] were 33% and 95% (active), respectively. Moreover, the inhibition in assay [2] is 24%; in assay [3] it was -2%. For the same molecule, the outcome in assay [5], in assay [6], in assay [7] and in assay [8] was inactive.
Turning to `O=C(Nc1cccc(-c2ccc(-c3nc4ccc(F)cc4[nH]3)cc2)c1)Nc1ccc(Cl)c(Cl)c1`, the values for the growth inhibition in assay [1] and in assay [4] were 49% and 100% (active), respectively. Further, the inhibition in assay [2] was 79% (active); in assay [3], 3%. Moreover, the result in assay [5], in assay [6], in assay [7] and in assay [8] was inactive.
As for `Cc1c(C)n(C2CCCCC2)c2ncnc(OC3CCN(CC(=O)NC4CC4)CC3)c12`, the values for the growth inhibition in assay [1] and in assay [4] were 72% (active) and 94% (active), respectively. In addition, the figures for the inhibition in assay [2] and in assay [3] were 21% and -2%, respectively. Moreover, the outcome in assay [5], in assay [6], in assay [7] and in assay [8] was inactive.
Consider `Cc1c(C)n(C2CCCCC2)c2ncnc(OC3CCN(CC(=O)N4CCCC4)CC3)c12`, for which the growth inhibition in assay [1] is 59% (active); in assay [4], 95% (active). Further, the inhibition in assay [2] was 31%; in assay [3], -4%. Further, the outcome in assay [5], in assay [6], in assay [7] and in assay [8] was inactive.
For the molecule `COc1cc(F)c2ncc(Cl)c(CCN3CCC(NCc4ccc5c(n4)NC(=O)CO5)CC3)c2c1`, the growth inhibition is 19% in assay [1] and 89% (active) in assay [4]. In addition, the figures for the inhibition in assay [2] and in assay [3] were 20% and -1%, respectively. Also, the outcome in assay [5], in assay [6], in assay [7] and in assay [8] was inactive.
For `O=C(NCCCN1CCN(c2cccc(Cl)c2)CC1)c1ccc(-c2nc3cc(Cl)c(Cl)cc3[nH]2)cc1`, the figures for the growth inhibition in assay [1] and in assay [4] were 95% (active) and 98% (active), respectively. The inhibition in assay [2] is 3%; in assay [3], -1%. The result in assay [5], in assay [6], in assay [7] and in assay [8] was inactive.
In the case of `Cc1ccccc1C1CCN(c2ccc(C(=O)Nc3ccccc3)cn2)CC1`, the growth inhibition was 94% (active) in assay [1] and 95% (active) in assay [4]. Further, the inhibition in assay [2] was 53% (active); in assay [3] it was -2%. The outcome in assay [5], in assay [6], in assay [7] and in assay [8] was inactive.
In the case of `COc1ccc(CCC(C)N2C[C@@H](N)[C@H](c3cn(C)c4cnccc34)C2)cc1` (stereo not given in full), the growth inhibition in assay [1] is -4%; in assay [4] it was 98% (active). For the same molecule, the values for the inhibition in assay [2] and in assay [3] were 5% and -1%, respectively. Also, the outcome in assay [5], in assay [6], in assay [7] and in assay [8] was inactive.
Take `CCC1N=C(N)N=C(N)N1OCCCOc1c(Cl)cc(Cl)cc1Cl` (stereo not given): the growth inhibition in assay [1] is 96% (active); in assay [4], 95% (active). The inhibition was 67% (active) in assay [2] and 2% in assay [3]. Besides, the outcome in assay [5], in assay [6], in assay [7] and in assay [8] was inactive.
For `C[C@@H](NCCc1cccc(Cl)c1)[C@@H](O)c1ccc(OCCCCCCOc2ccc([C@H](O)[C@@H](C)NCCc3cccc(Cl)c3)cc2)cc1`, the growth inhibition in assay [1] and in assay [4] was 100% (active) throughout. The inhibition is 96% (active) in assay [2] and -1% in assay [3]. Also, the result in assay [5], in assay [6], in assay [7] and in assay [8] was inactive.
`Cc1cccc(C(=O)Nc2ccnc(N3CCC(N(C)Cc4cccc(C#N)c4)CC3)c2)c1`: the growth inhibition in assay [1] is 52% (active); in assay [4] it was 101% (active). Further, the inhibition in assay [2] was 5%; in assay [3], -2%. In addition, the outcome in assay [5], in assay [6], in assay [7] and in assay [8] was inactive.
Take `CC1=C(C(=O)Nc2ccccc2)C(c2ccc([N+](=O)[O-])cc2)n2ncc(C(=O)Nc3ccccc3)c2N1` (stereo not given): the growth inhibition was 68% (active) in assay [1] and 86% (active) in assay [4]. In addition, the figures for the inhibition in assay [2] and in assay [3] were 9% and -1%, respectively. The result in assay [5], in assay [6], in assay [7] and in assay [8] was inactive.
As to `CCOc1ccc(Br)cc1/C=C/C(=O)Nc1ccc2c(c1)CN(C)CCC2`, the growth inhibition is 37% in assay [1] and 97% (active) in assay [4]. The inhibition was 18% in assay [2] and 1% in assay [3]. The result in assay [5], in assay [6], in assay [7] and in assay [8] was inactive.
Take `COc1cc2c(cc1N(C(C)C)S(=O)(=O)c1sc3ccc(Cl)cc3c1C)CCNCC2`: the figures for the growth inhibition in assay [1] and in assay [4] were 70% (active) and 91% (active), respectively. Further, the results for the inhibition in assay [2] and in assay [3] were 98% (active) and -3%, respectively. Moreover, the outcome in assay [5], in assay [6], in assay [7] and in assay [8] was inactive.
On to `Clc1ncnc2scc(-c3ccc(Br)cc3)c12`, for which the growth inhibition in assay [1] was 96% (active); in assay [4] it was 95% (active). Moreover, the inhibition was -3% in assay [2] and -2% in assay [3]. Moreover, the outcome in assay [5], in assay [6], in assay [7] and in assay [8] was inactive.
In the case of `CC(=O)Nc1ncc(C(=O)Nc2cccc(-c3cccc(-c4nc5c(C)cccc5[nH]4)c3)c2)s1`, the growth inhibition is 64% (active) in assay [1] and 94% (active) in assay [4]. The inhibition is 15% in assay [2] and 4% in assay [3]. For the same molecule, the result in assay [5], in assay [6], in assay [7] and in assay [8] was inactive.
On to `CCNC(=O)Nc1ccc(-c2ccc(-c3nc4c(C)cccc4[nH]3)s2)cc1`, for which the results for the growth inhibition in assay [1] and in assay [4] were 13% and 96% (active), respectively. Moreover, the inhibition is 18% in assay [2] and -2% in assay [3]. For the same molecule, the result in assay [5], in assay [6], in assay [7] and in assay [8] was inactive.
For `Fc1ccc2nc(-c3ccc(-c4ccc(CN5CCC(CCN6CCCCC6)CC5)cc4)cc3)[nH]c2c1`, the growth inhibition in assay [1] and in assay [4] was 100% (active) each time. Also, the inhibition in assay [2] was 98% (active); in assay [3], -9%. Further, the outcome in assay [5], in assay [6], in assay [7] and in assay [8] was inactive.
For `CCCN1CCC2(CC1)NC(C(=O)NCCC(C)C)Cc1c2[nH]c2cc(Cl)ccc12` (stereo not given), the growth inhibition in assay [1] was 0%; in assay [4] it was 86% (active). The inhibition in assay [2] is 13%; in assay [3], -3%. Further, the outcome in assay [5], in assay [6], in assay [7] and in assay [8] was inactive.
